# Reference: the supplement of paper PMC8728848
# The full list was thinned out, with the strongest signals kept by preference.
# B1: CwpV (Clostridium difficile), B6EFG6 (protein)
# chain: MKIPKKIAAMLTVTMIAGSSTAGIASAQTVATNLTGQERYETAVKISQDGWKNADEVVIVNDSSIADALSATPFAKAKNAPILLTSKDKLNDKTKAEIQRLKAKKVYLIGGTSVLSTNIEKEIKDLKISFERISGAERYQTSLELAKKLDAISDVKKIAVVNGEKGLADAVSVGAPAAQNNMPVILADSKNGTAVADKFIKDAGITQSYVVGGESSISEAVKNKLPNSTRLGGTDRNDTNAKVIKEFYKKTDLKNAYVTKDGMNKQDQLIDALAVGVLGAKNQSPVVLVGKNLSASQKSLVNSKSFDKITKVGGNGNETAFNEMKSLQEVKTVEAKTISELKSAIDKATANDVINFKPTSEVKEAFTIQTDKAVTVNLNGTYTKTVTINMPNGDVNNYAKVDDVVIDDVKDGTFVNYGKITNLKVNDKNGAKIENNSKGEIGSLTVASGASQVKVTNGGKITTVTNNSKGTTIDNKGTISSVKGDNSPTISGNSPSSNSSGGSSSSGGSSGGSSGGSSSSKVGQIKFSATDKQIKMASGDKTVDPSDNTYILKLTNGTVKDGDVKANVKVAGLPSGLDYTAVGNRSANTITITVSGTTSQSIQNDLNNVSVLVKAGAVSGTGATDSIANTTFEIKKYVAAPAVGQLTFDATDKQIKMASGDKTVDPSDDTYVLTLTKGTAKDGDIKANVEVTGLPSGLDYTAEGDSSANTITIPVSGTASPAVQTDLDNVSVLVKAGAVSETTATDSAANATFEVKKYVAPAVGQLTFDATDKQIKMASGDKTVDPSDDTYVLTLTKGTAKDGDIKANVEVTGLPSGLDYTAEGDSSANTITITVSGTASQAVQTDLDNVSVLVKAGAVSETTATDSAANATFEVKKYVAPAIGQLTFDATDKQIKMASGDKTVDPSDDTYVLTLTKGTAKDGDIKANVEVTGLPSGLDYTAEGDSSANTITITVSGTASQAVQTDLDNVSVLVKAGAVSETTATDSAANATFEVKKHASDPISTIGKISSGLSSLFNILK
# Columns and labels:
# Assay in all cases: glycan array binding signal (z-score within array); higher = stronger binding
# Details in all cases: glycan notation: IUPAC condensed, linker removed
# [1] = target: Fuc(a1-2)Gal(b1-3)GalNAc(b1-3)Gal(a1-4)Gal(b1-4)Glc
# Method in brief: (§1)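 The binding signal is a Z-score computed within each array. Data were drawn from 3228 arrays in the Consortium for Functional Glycomics database, restricted to those with a known protein sequence. Scores were averaged over arrays of the same protein sequence at different concentrations or buffers, and over linkers, and negative values can be taken as non-binding.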
# [2] = target: Fuc(a1-2)Gal(b1-3)[Fuc(a1-4)]GlcNAc(b1-3)[Gal(b1-4)GlcNAc(b1-6)]Gal(b1-4)Glc
# Method in brief: as §1
# [3] = target: Fuc(a1-2)Gal(b1-4)[Fuc(a1-3)]GlcNAc(b1-3)GalNAc
# Method in brief: as §1
# [4] = target: Fuc(a1-2)[GalNAc(a1-3)]Gal(b1-4)GlcNAc(b1-2)Man(a1-3)[Fuc(a1-2)[GalNAc(a1-3)]Gal(b1-4)GlcNAc(b1-2)Man(a1-6)]Man(b1-4)GlcNAc(b1-4)GlcNAc
# Method in brief: as §1
# [5] = target: Fuc(a1-2)[GalNAc(b1-3)]Gal
# Method in brief: as §1
# [6] = target: Fuc(a1-3)[Gal(b1-4)]GlcNAc(b1-2)Man(a1-3)[Fuc(a1-3)[Gal(b1-4)]GlcNAc(b1-2)Man(a1-6)]Man(b1-4)GlcNAc(b1-4)GlcNAc
# Method in brief: as §1
# [7] = target: Fuc(a1-3)[Gal(b1-4)]GlcNAc(b1-3)GalNAc
# Method in brief: as §1
# [8] = target: Gal(a1-3)Gal(b1-3)GlcNAc(b1-2)Man(a1-3)[Gal(a1-3)Gal(b1-3)GlcNAc(b1-2)Man(a1-6)]Man(b1-4)GlcNAc(b1-4)GlcNAc
# Method in brief: as §1
# [9] = target: Gal(a1-3)Gal(b1-3)[Fuc(a1-4)]GlcNAc(b1-2)Man(a1-3)[Gal(a1-3)Gal(b1-3)[Fuc(a1-4)]GlcNAc(b1-2)Man(a1-6)]Man(b1-4)GlcNAc(b1-4)GlcNAc
# Method in brief: as §1
# Gal(a1-4)Gal(b1-4)GlcNAc = target: Gal(a1-4)Gal(b1-4)GlcNAc
# Method in brief: as §1
# [10] = target: Gal(a1-4)Gal(b1-4)GlcNAc(b1-2)Man(a1-3)[Gal(a1-4)Gal(b1-4)GlcNAc(b1-2)Man(a1-6)]Man(b1-4)GlcNAc(b1-4)GlcNAc
# Method in brief: as §1
# [11] = target: Gal(a1-4)Gal(b1-4)GlcNAc(b1-3)Gal(b1-4)Glc
# Method in brief: as §1
# Gal(b1-3)Gal(b1-4)GlcNAc = target: Gal(b1-3)Gal(b1-4)GlcNAc
# Method in brief: as §1
# [12] = target: Gal(b1-3)GlcNAc(b1-3)Gal(b1-3)GlcNAc
# Method in brief: as §1
# [13] = target: Gal(b1-3)GlcNAc(b1-3)Gal(b1-4)GlcNAc
# Method in brief: as §1
# [14] = target: Gal(b1-3)[Neu5Ac(a2-6)]GalNAc
# Method in brief: as §1
# [15] = target: Gal(b1-4)GlcNAc(b1-2)Man(a1-3)[Man(a1-6)]Man(b1-4)GlcNAc(b1-4)GlcNAc
# Method in brief: as §1
# [16] = target: Gal(b1-4)GlcNAc(b1-3)[Gal(b1-4)GlcNAc(b1-6)]GalNAc
# Method in brief: as §1
# Gal3S(b1-4)Glc = target: Gal3S(b1-4)Glc
# Method in brief: as §1
# [17] = target: GalNAc(b1-3)Gal(a1-4)Gal(b1-4)GlcNAc(b1-3)Gal(b1-4)Glc
# Method in brief: as §1
# [18] = target: GalNAc(b1-3)Gal(a1-6)Gal(b1-4)Glc
# Method in brief: as §1
# GlcA(b1-3)GlcNAc = target: GlcA(b1-3)GlcNAc
# Method in brief: as §1
# [19] = target: GlcNAc(a1-4)Gal(b1-4)GlcNAc
# Method in brief: as §1
# [20] = target: GlcNAc(a1-4)Gal(b1-4)GlcNAc(b1-3)Gal(b1-4)[Fuc(a1-3)]GlcNAc(b1-3)Gal(b1-4)[Fuc(a1-3)]GlcNAc
# Method in brief: as §1
# [21] = target: GlcNAc(b1-2)Man(a1-3)[GlcNAc(b1-2)Man(a1-6)]Man(b1-4)GlcNAc(b1-4)GlcNAc
# Method in brief: as §1
# [22] = target: GlcNAc(b1-2)[GlcNAc(b1-4)]Man(a1-3)[GlcNAc(b1-4)][GlcNAc(b1-2)Man(a1-6)]Man(b1-4)GlcNAc(b1-4)GlcNAc
# Method in brief: as §1
# [23] = target: GlcNAc(b1-3)Gal(b1-3)GalNAc
# Method in brief: as §1
# GlcNAc(b1-3)Gal(b1-4)Glc = target: GlcNAc(b1-3)Gal(b1-4)Glc
# Method in brief: as §1
# GlcNAc(b1-3)GalNAc = target: GlcNAc(b1-3)GalNAc
# Method in brief: as §1
# [24] = target: GlcNAc(b1-4)GlcNAc(b1-4)GlcNAc(b1-4)GlcNAc(b1-4)GlcNAc(b1-4)GlcNAc
# Method in brief: as §1
# [25] = target: GlcNAc(b1-4)[GlcNAc(b1-6)]GalNAc
# Method in brief: as §1
# [26] = target: Neu5Ac(a2-3)Gal(b1-3)GalNAc(b1-3)Gal(a1-4)Gal(b1-4)Glc
# Method in brief: as §1
# [27] = target: Neu5Ac(a2-3)Gal(b1-3)GalNAc(b1-4)[Neu5Ac(a2-3)]Gal(b1-4)Glc
# Method in brief: as §1
# [28] = target: Neu5Ac(a2-3)Gal(b1-3)GlcNAc(b1-3)Gal(b1-3)GlcNAc
# Method in brief: as §1
# [29] = target: Neu5Ac(a2-3)Gal(b1-3)[Fuc(a1-4)]GlcNAc(b1-3)Gal(b1-3)[Fuc(a1-4)]GlcNAc
# Method in brief: as §1
# [30] = target: Neu5Ac(a2-3)Gal(b1-4)[Fuc(a1-3)]GlcNAc(b1-3)Gal(b1-4)GlcNAc
# Method in brief: as §1
# [31] = target: Neu5Ac(a2-6)Gal(b1-3)GlcNAc(b1-3)[Gal(b1-4)GlcNAc(b1-6)]Gal(b1-4)Glc
# Method in brief: as §1
# [32] = target: Neu5Ac(a2-6)Gal(b1-4)GlcNAc(b1-2)Man(a1-3)[GlcNAc(b1-2)Man(a1-6)]Man(b1-4)GlcNAc(b1-4)GlcNAc
# Method in brief: as §1
# [33] = target: Neu5Ac(a2-6)Gal(b1-4)GlcNAc(b1-3)GalNAc
# Method in brief: as §1
# [34] = target: Neu5Ac9Ac(a2-6)Gal(b1-4)GlcNAc
# Method in brief: as §1
# Neu5Gc(a2-3)Gal(b1-4)Glc = target: Neu5Gc(a2-3)Gal(b1-4)Glc
# Method in brief: as §1
# [35] = target: Neu5Gc(a2-3)Gal(b1-4)GlcNAc
# Method in brief: as §1
# [36] = target: Neu5Gc(a2-6)Gal(b1-4)GlcNAc
# Method in brief: as §1
# Neu5Gc(a2-6)GalNAc = target: Neu5Gc(a2-6)GalNAc
# Method in brief: as §1
binder,measurement,setting,value
B1,glycan array binding signal (z-score),[1],2.48
same,glycan array binding signal (z-score),[2],0.041
same,glycan array binding signal (z-score),[3],0.596
same,glycan array binding signal (z-score),[4],-0.032
same,glycan array binding signal (z-score),[5],-0.249
same,glycan array binding signal (z-score),[6],-0.175
same,glycan array binding signal (z-score),[7],0.07
same,glycan array binding signal (z-score),[8],0.365
same,glycan array binding signal (z-score),[9],0.538
same,glycan array binding signal (z-score),Gal(a1-4)Gal(b1-4)GlcNAc,2.24
same,glycan array binding signal (z-score),[10],9.72
same,glycan array binding signal (z-score),[11],2.79
same,glycan array binding signal (z-score),Gal(b1-3)Gal(b1-4)GlcNAc,-0.025
same,glycan array binding signal (z-score),[12],-0.249
same,glycan array binding signal (z-score),[13],0.622
same,glycan array binding signal (z-score),[14],-0.248
same,glycan array binding signal (z-score),[15],-0.26
same,glycan array binding signal (z-score),[16],-0.34
same,glycan array binding signal (z-score),Gal3S(b1-4)Glc,-0.29
same,glycan array binding signal (z-score),[17],6.4
same,glycan array binding signal (z-score),[18],2.68
same,glycan array binding signal (z-score),GlcA(b1-3)GlcNAc,8.78
same,glycan array binding signal (z-score),[19],-0.192
same,glycan array binding signal (z-score),[20],0.469
same,glycan array binding signal (z-score),[21],-0.124
same,glycan array binding signal (z-score),[22],-0.317
same,glycan array binding signal (z-score),[23],-0.217
same,glycan array binding signal (z-score),GlcNAc(b1-3)Gal(b1-4)Glc,-0.297
same,glycan array binding signal (z-score),GlcNAc(b1-3)GalNAc,-0.322
same,glycan array binding signal (z-score),[24],1.05
same,glycan array binding signal (z-score),[25],-0.284
same,glycan array binding signal (z-score),[26],11.2
same,glycan array binding signal (z-score),[27],-0.101
same,glycan array binding signal (z-score),[28],-0.328
same,glycan array binding signal (z-score),[29],0.484
same,glycan array binding signal (z-score),[30],0.368
same,glycan array binding signal (z-score),[31],-0.21
same,glycan array binding signal (z-score),[32],-0.249
same,glycan array binding signal (z-score),[33],0.056
same,glycan array binding signal (z-score),[34],-0.322
same,glycan array binding signal (z-score),Neu5Gc(a2-3)Gal(b1-4)Glc,-0.229
same,glycan array binding signal (z-score),[35],-0.046
same,glycan array binding signal (z-score),[36],-0.292
same,glycan array binding signal (z-score),Neu5Gc(a2-6)GalNAc,-0.29
